Assay results: PubChem BioAssay AID1851 (National Center for Advancing Translational Sciences (NCATS), 2009)
Several values for one entry are separate records, joined by “and”; a condition that tells them apart may be missing. Identical values can stand only once. Among all 16,000 compounds or so, about 2,600 (16%) were called active. Inconclusive results (about 20%) are left out. This is one part of a sample in which actives are shown more often than they occur. Calls follow the shape of the dose curve; as a rule, active = well fitted curve in the direction sought with a large enough effect; inconclusive = small, poorly fitted or top-dose-only effect, or effect the other way; inactive = no such curve, though single readings can be large or run the other way. Some structures have more than one record in an assay (separate samples or runs), and their calls can disagree.

The molecules below were run against Cytochrome P450 2D6 (Homo sapiens) (UniProt P10635) (assay: Cytochrome panel assay with activity outcomes). Settings: recombinant CYP, pro-luciferin dealkylation, luminescence, p450-cyp2d6; series mostly up to 57.1 µM; activity, negative = inhibition: at the top concentration.
Sequence of Cytochrome P450 2D6 (Homo sapiens) (P10635 whole entry, looked up): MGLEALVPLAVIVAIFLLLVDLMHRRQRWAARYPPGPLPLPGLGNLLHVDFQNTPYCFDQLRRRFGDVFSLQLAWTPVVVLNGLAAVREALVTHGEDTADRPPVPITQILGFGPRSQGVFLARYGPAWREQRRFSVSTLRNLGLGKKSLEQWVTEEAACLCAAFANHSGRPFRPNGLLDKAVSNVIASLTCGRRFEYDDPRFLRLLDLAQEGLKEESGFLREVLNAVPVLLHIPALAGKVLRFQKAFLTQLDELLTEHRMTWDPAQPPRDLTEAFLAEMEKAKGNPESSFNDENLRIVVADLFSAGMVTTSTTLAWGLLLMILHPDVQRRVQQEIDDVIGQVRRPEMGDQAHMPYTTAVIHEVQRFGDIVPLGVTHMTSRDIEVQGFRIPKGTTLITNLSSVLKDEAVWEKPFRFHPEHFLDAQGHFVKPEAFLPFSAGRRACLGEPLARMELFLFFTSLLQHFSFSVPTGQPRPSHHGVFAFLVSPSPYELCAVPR
% is scaled to controls: 0 for no effect and ±100 for the full control effect.

SMILES	AC50	activity, negative = inhibition
CC(C)(c1ccc(OC[C@@H]2CO2)cc1)c1ccc(OC[C@H]2CO2)cc1		5.45% (inactive)
CC(C)N[C@@H](C)Cc1ccc(I)cc1	0.1 µM (active)	
CCCCC/C=C\C/C=C\C/C=C\C/C=C\CCCC(=O)Nc1ccc(O)cc1		13.4% (inactive)
CCCN(C/C=C\I)[C@@H]1CCc2ccc(O)cc2C1	0.0158 µM (active)	
O=P(O)(O)CCP(=O)(O)O		10.1% [at 11.4 µM] (inactive)
N[C@H](CCl)C(=O)O		4.24% (inactive)
O=[As](O)(O)c1ccc(N=Nc2ccc(O)cc2)cc1		2.25% [at 11.4 µM] (inactive)
O=C1NCN(c2ccccc2)C12CCN(CCCOc1ccc(F)cc1)CC2	0.158 µM (active)	
CCCCCCN=Cc1c(O)n(C)c(=O)n(C)c1=O		-19% (inactive)
CCN1CCC[C@@H](OC(=O)C(c2ccccc2)c2ccccc2)C1	1.58 µM (active)	
NCC[C@H](O)C(=O)N[C@H]1C[C@@H](N)[C@@H](O[C@H]2O[C@@H](CN)[C@@H](O)[C@@H](O)[C@@H]2N)[C@@H](O[C@H]2O[C@@H](CO)[C@@H](O)[C@@H]2O)[C@@H]1O		2.47% [at 25.6 µM] (inactive)
CC(=O)[C@@H]1CC[C@@H]2[C@@H]3CCC4=CC(=O)CC[C@@]4(C)[C@H]3CC[C@]21C		-11.4% [at 25.6 µM] (inactive)
C[C@@H](Cc1ccc(OCC(=O)O)cc1)NC[C@H](O)c1cccc(Cl)c1	25.1 µM (active)	
C[C@@]12CC[C@@H]3[C@H](CCC4=CC(=O)CC[C@]43C)[C@@H]1CC[C@@H]2C(=O)COS(=O)(=O)c1ccc(Br)cc1		3.29% [at 11.4 µM] (inactive)
C(=NC12CN3CN(CN(C3)C1)C2)c1cccs1		5.66% (inactive)
N#Cc1ccc(CN2CCC3(CC2)CCN(C(=O)Oc2ccccc2)CC3)cc1		1.3% (inactive)
C=C1[C@@H]2C[C@@]3([C@H]1O)[C@H]1C[C@@H]4[C@@]5(C)CC[C@H](O)[C@]4([C@H]1N(CC)C5)[C@H]3C[C@H]2O		-0.649% [at 25.6 µM] (inactive)
CCCN(CCC)[C@@H]1CCc2cccc(O)c2C1	3.16 µM (active) and inactive and 794 nM (active)	
Nc1ncnc2c1ncn2[C@@H]1O[C@@H](COP(=O)(O)CP(=O)(O)OP(=O)(O)O)[C@H](O)[C@@H]1O		-5.92% (inactive)
COc1ccc2[nH]c3c(c2c1)CCNC3	12.6 µM (active)	
CC(=O)c1c(O)c(C)c(O)c(Cc2c(O)c3c(c(C(=O)/C=C\c4ccccc4)c2O)OC(C)(C)C=C3)c1O		-9.48% (inactive)
COc1cc2c(cc1OC)[C@]13CC[N@+]4(C)CC5=CCO[C@H]6CC(=O)N2[C@@H]1[C@@H]6[C@@H]5C[C@]34O		-2.44% [at 11.4 µM] (inactive)

SMILES	AC50	activity, negative = inhibition
NNC(=O)c1ccc(O)cc1	inactive	
Cc1noc(C)c1C(=O)N1CCC2(CCCN(CC(C)C)C2)CC1	12.6 µM (active)	
CC12CN3CC(C)(CN(C1)C31CCSCC1)C2=O		-17.1% (inactive)
C[Se]C[C@@H](N)C(=O)O		15.1% (inactive)
COc1cc(C[C@H](C)N)c(OC)cc1I	25.1 µM (active)	
C=C(C)[C@H]1CC[C@]2(CO)CC[C@]3(C)[C@@H](CC[C@H]4[C@@]5(C)CC[C@@H](O)C(C)(C)[C@@H]5CC[C@@]43C)[C@H]12		-7.87% [at 25.6 µM] (inactive)
C[C@@]12CC[C@@H]3[C@@H](CC[C@H]4C[C@@H](O)CC[C@]43C)[C@H]1CC[C@@H]2c1cc(C(F)(F)F)n[nH]1		-7.84% [at 11.4 µM] (inactive)
CC(C)CNCCc1ccccn1		-13.8% [at 11.4 µM] (inactive)
COc1ccc2c(c1)[C@]13CCCC[C@@H]1[C@H](C2)N(C)CC3	2.51 µM (active)	
C=CCn1c(O)c(C(C)=NCCCN2CCOCC2)c(=O)[nH]c1=O		-29.6% (inactive)
NC(=NCc1ccc(Cl)cc1)SCCCc1cnc[nH]1	12.6 µM (active)	
c1csc(CN2CCC3(CCNCC3)CC2)n1		5.07% (inactive)
C[C@@H]1CC[C@@H]2N(C1)C[C@H]1[C@@](O)([C@H](O)C[C@]3(O)[C@H]4CC[C@H]5[C@]6(O)O[C@]4(C[C@]13O)[C@@]5(C)CC[C@@H]6O)[C@@]2(C)O		10.1% [at 11.4 µM] (inactive)
CC(C)(O)/C=C\C(=O)[C@](C)(O)[C@H]1[C@H](O)C[C@]2(C)[C@@H]3CC=C4[C@@H](C=C(O)C(=O)C4(C)C)[C@]3(C)C(=O)C[C@@]12C		-2.8% [at 11.4 µM] (inactive)
C[C@H](CCC(=O)O)[C@H]1CC[C@]2(C)[C@@H]3C(=O)C[C@H]4C(C)(C)[C@@H](O)CC[C@]4(C)[C@H]3C(=O)C[C@@]12C		-4.73% [at 11.4 µM] (inactive)
CCCN(CCC)[C@H]1CCc2c(F)ccc(O)c2C1	631 nM (active) and 1.58 µM (active)	
CC(=NCc1ccco1)c1c(O)n(-c2ccccc2)c(=O)[nH]c1=O		-1.87% (inactive)
C[C@@]12CC[C@@H]3[C@H](CCC4=CC(=O)CC[C@]43C)[C@@H]1CC[C@@H]2C(=O)Cn1cnc2c(=S)nc[nH]c21		7.22% [at 11.4 µM] (inactive)
CCn1cnc2c(Nc3cccc(Cl)c3)nc(N[C@@H]3CCCC[C@H]3N)nc21	25.1 µM (active)	
O=[N+]([O-])c1cc([As](=O)(O)O)ccc1O		-1.12% [at 25.6 µM] (inactive)
O=C(O)C[C@H]1NCc2cc3ccccc3nc21		3.21% [at 11.4 µM] (inactive)
O=C1CCCN1CC#CCN1CCCC1	inactive and 7.94 µM (active)	

SMILES	AC50	activity, negative = inhibition
C[N+](C)(C)CCCCCCCCCC[N+](C)(C)C		2.5% (inactive)
COC(=O)N1CCC2(CCCN(C)C2)CC1	inactive	
O=C(Nc1ccccc1)N1CC2(CCN(C(=O)Oc3ccccc3)CC2)C1		-0.812% (inactive)
C[C@@]12CC[C@H]3[C@@H](CC[C@@H]4C[C@H]5S[C@H]5C[C@]43C)[C@H]1CC[C@H]2O		-6.37% [at 25.6 µM] (inactive)
COCOc1ccc(Br)cc1C(=O)/C=C\c1ccc2c(c1)OCO2	3.16 µM (active)	
CCOC(=O)c1ncn2c1[C@H]1CCCN1C(=O)c1cc(OC)ccc1-2		-2.39% (inactive)
CS(=O)(=O)N1CCCC(C(=O)N2CCC3(CC2)OCCO3)C1 (stereo not given)		8.4% (inactive)
C[N+](C)(C)CC#CCN1CCCC1=O	inactive and 3.98 µM (active)	
CN1C(=O)C(C2c3ccccc3C(=O)N2Cc2ccc([N+](=O)[O-])cc2)C(=O)N(C)C1=O (stereo not given)		-17.5% (inactive)
O=C(O)/C=C(\CC(=O)O)C(=O)O		-1.58% [at 11.4 µM] (inactive)
COc1ccc2c(c1)CN([C@H](C)[C@@H]1CC[C@@H]3[C@H]4CC[C@H]5C[C@@H](O)CC[C@@]5(C)[C@H]4CC[C@]31C)CO2	3.16 µM (active)	
CCC12CN3CC(CC)(CN(C1)C3c1cccnc1)C2=O (stereo not given)		-5.29% (inactive)
O=c1cc(-c2ccc(O)cc2)oc2c([C@H]3O[C@@H](CO)[C@@H](O)[C@@H](O)[C@@H]3O)c(O)cc(O)c12	inactive	
O=C(O)/C=C\c1ccc[c]([Sb](=[O])([OH])[OH])c1		-6.51% [at 11.4 µM] (inactive)
CCCN(CCC)[C@@H]1CCc2c(OC)cccc2[C@@H]1C		5.27% (inactive)
CN(C)c1ccc(NC(=O)CN2C(=O)CN=C(c3ccccc3)c3ccccc32)cc1		-11.3% (inactive)
C/C(=N\OC(=O)NC(C)C)c1sc(-c2ccccc2)nc1C		-28.9% (inactive)
CCOC(=O)c1ncn2c1CN(C)C(=O)c1cc(F)ccc1-2		-7.93% (inactive)
CCN(CC)CCO[C@H]1CC[C@@]2(C)C(=CC[C@@H]3[C@H]2CC[C@]2(C)C(=O)CC[C@H]32)C1	0.0794 µM (active)	
O=C1c2ccccc2-c2cc([N+](=O)[O-])c([N+](=O)[O-])cc21	3.16 µM (active)	
N[C@@H](CCCCP(=O)(O)O)C(=O)O		4.27% (inactive)
C[C@H]1C(=O)O[C@@H]2CCN3CC=C(COC(=O)[C@@](C)(O)[C@@]1(C)O)[C@H]23		6.81% [at 25.6 µM] (inactive)

SMILES	AC50	activity, negative = inhibition
[N-]=[N+]=NCC(=O)c1c[nH]c(=O)[nH]c1=O		8.7% [at 11.4 µM] (inactive)
Cc1cc(C)cc(C(=O)OC2C[C@H]3CC[C@@H](C2)N3C)c1 (stereo not given in full)	0.251 µM (active)	
COc1ccn(C)c(=O)c1C#N		-5.47% [at 25.6 µM] (inactive)
CNCCCc1ccccc1		-18.3% (inactive)
N/C(=N\N=C/c1ccc(-c2ccc(O)c(C(=O)O)c2)o1)N[N+](=O)[O-]		-7.29% (inactive)
O=C(NCP(=O)(O)O)c1cccnc1		-2.73% [at 11.4 µM] (inactive)
NC(N)=Nc1ccc2[nH]c3c(c2c1)C[C@]1(O)[C@@H]2Cc4ccc(O)c5c4[C@]1(CCN2CC1CC1)[C@@H]3O5		8.91% (inactive)
N=C(N)c1ccc(-c2ccc(-c3ccc(C(=N)N)cc3)o2)cc1		11.8% [at 11.4 µM] (inactive)
CS(=N)(=O)CC[C@@H](N)C(=O)O (stereo not given in full)		3.1% [at 25.6 µM] (inactive)
Clc1cccc(N2CCNCC2)c1	25.1 µM (active) and 3.98 µM (active)	
CCOP(=O)(CN(CC)CCNP(=O)(OCC)OCC)OCC		7.73% (inactive)
COC(=O)C(O)(c1c(C)[nH]c2ccccc12)C(F)(F)F (stereo not given)	inactive	
Clc1ccc(C(c2ccc(Cl)cc2)n2cc[n+](C[C@@H](OCc3ccc(Cl)cc3Cl)c3ccc(Cl)cc3Cl)c2)cc1	0.0398 µM (active)	
Cn1c(=O)c2[nH]cnc2n(C)c1=O		2.65% [at 25.6 µM] (inactive)
CCN1CCN(Cc2cc(OC)c(OC)cc2[N+](=O)[O-])CC1	6.31 µM (active)	
c1ccc([C@H]2CNCc3ccccc32)cc1	5.01 µM (active)	
COC(=O)[C@H]1[C@H](c2ccccc2)C(=O)[C@@]2(O)c3ccccc3O[C@@]12c1ccccc1		1.53% [at 11.4 µM] (inactive)
NCC1(CC(=O)O)CCCCC1	inactive	
CCCC(CCC)C(=O)O		-0.976% (inactive)
